Data on 16 compounds can be found in PubChem BioAssay.

Assay [1] concerns Plasmodium falciparum Sir2 (PF13_0152, Sir2A). The experiment in a line: Plasmodium falciparum Sir2A binding compounds – biochemical, small-molecule microarray, 635 nm fluorescence, primary screen (AID 1098).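 Note: score merges spot fluorescence intensity with its signal-to-noise ratio.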 The following applies: fluorescence 635 nm, higher = more signal.
The nature of assay [2]: probe aDKK1 binding to arrayed compounds – biochemical, biotinylated probe, 635/667 nm fluorescence, primary screen (AID 1099).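 Note: score merges 667nm spot fluorescence with signal to noise across triplicate slides; reference of the scale not given here.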 The following applies: small-molecule microarray, higher = more signal.
A short description of assay [3]: probe aCHRDL2 binding to arrayed compounds – biochemical, biotinylated probe, 635/667 nm fluorescence, primary screen (AID 1100). The following applies: small-molecule microarray, higher = more signal.
Assay [4] can be described thus: change in splice reporter luminescence, either direction, cell-based, HEK293, spliceosome inhibition project, primary screen (AID 1101).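 Note: HEK293 cells carrying a splicing-competent luciferase reporter gene; test concentration not given here.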 The following applies: HEK293 splicing luciferase reporter, 24 h, higher = more signal, called active from +8 up or from −8 down. (In a reporter assay the amount or activity of a reporter protein is the signal.)
Assay [5] addresses Fibroblast growth factor 10 (Homo sapiens) (UniProt O15520). Kind of assay: compounds binding fibroblast growth factor 10 – biochemical, small-molecule microarray, 635 nm fluorescence, primary screen (AID 1102). The following applies: FGF10 binding, fluorescence 635 nm, higher = more signal.
In assay [6] the test system is glycogen synthase kinase-3 (GSK3A per assay name; protocol says GSK3B). The experiment in a line: compounds binding glycogen synthase kinase-3 – biochemical, small-molecule microarray, 635 nm fluorescence, GSK3A, primary screen (AID 1103). Note: the record names both GSK3A and GSK3B. The following applies: fluorescence 635 nm, higher = more signal.
Assay [7] has as its target Epidermal growth factor receptor (Homo sapiens) (UniProt P00533). Kind of assay: compounds binding epidermal growth factor receptor – biochemical, small-molecule microarray, 635 nm fluorescence, primary screen (AID 1104).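 Note: score merges 667 nm emission intensity with spot signal to noise over triplicate slides.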 The following applies: EGFR binding, higher = more signal.
In assay [8] the target is Follistatin-related protein 3 (Homo sapiens) (UniProt O95633). The experiment in a line: compounds binding follistatin-related protein 3 – biochemical, small-molecule microarray, 635 nm fluorescence, primary screen (AID 1105).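 Note: score merges emission near 667 nm and signal to noise per printed spot across three slides.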 The following applies: FSTL3 binding, higher = more signal.
Follistatin-related protein 3 (Homo sapiens), sequence (O95633 whole entry, looked up): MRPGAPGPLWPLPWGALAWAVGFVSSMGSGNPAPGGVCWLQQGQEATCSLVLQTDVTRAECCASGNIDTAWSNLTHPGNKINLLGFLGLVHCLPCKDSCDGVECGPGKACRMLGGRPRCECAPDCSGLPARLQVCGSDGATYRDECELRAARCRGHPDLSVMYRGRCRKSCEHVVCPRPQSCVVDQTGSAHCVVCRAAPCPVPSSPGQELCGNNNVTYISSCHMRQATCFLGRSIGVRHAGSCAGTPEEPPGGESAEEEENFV
For assay [9], the target named is Dickkopf-related protein 1 (Homo sapiens) (UniProt O94907). The experiment in a line: small molecules binding DKK1 protein – biochemical, small-molecule microarray, 635 nm fluorescence scan, primary screen (AID 1106).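 Note: score merges emission near 667 nm with signal to noise over three replicate slides.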 The following applies: higher = more signal.
Dickkopf-related protein 1 (Homo sapiens), sequence (O94907 whole entry, looked up): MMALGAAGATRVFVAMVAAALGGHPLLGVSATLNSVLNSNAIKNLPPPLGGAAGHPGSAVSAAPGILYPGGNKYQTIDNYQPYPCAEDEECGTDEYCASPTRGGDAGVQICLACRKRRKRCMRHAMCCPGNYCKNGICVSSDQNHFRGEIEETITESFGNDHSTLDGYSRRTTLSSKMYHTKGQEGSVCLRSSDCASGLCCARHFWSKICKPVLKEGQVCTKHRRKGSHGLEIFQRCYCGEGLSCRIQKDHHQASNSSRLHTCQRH
For assay [10], the system named is Inhibin beta A chain (activin A). The experiment in a line: small molecules binding activin A – biochemical, small-molecule microarray, 635 nm fluorescence scan, primary screen (AID 1107).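 Note: mouse activin A protein probed at 4.33 µg/mL on printed slides; score merges bound-protein fluorescence near 667 nm with spot signal-to-noise.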 The following applies: INHBA, higher = more signal.

The structures appear in SMILES notation. Calls of active or inactive are those of the source.

Epidermal growth factor receptor (Homo sapiens), sequence (P00533 whole entry, looked up): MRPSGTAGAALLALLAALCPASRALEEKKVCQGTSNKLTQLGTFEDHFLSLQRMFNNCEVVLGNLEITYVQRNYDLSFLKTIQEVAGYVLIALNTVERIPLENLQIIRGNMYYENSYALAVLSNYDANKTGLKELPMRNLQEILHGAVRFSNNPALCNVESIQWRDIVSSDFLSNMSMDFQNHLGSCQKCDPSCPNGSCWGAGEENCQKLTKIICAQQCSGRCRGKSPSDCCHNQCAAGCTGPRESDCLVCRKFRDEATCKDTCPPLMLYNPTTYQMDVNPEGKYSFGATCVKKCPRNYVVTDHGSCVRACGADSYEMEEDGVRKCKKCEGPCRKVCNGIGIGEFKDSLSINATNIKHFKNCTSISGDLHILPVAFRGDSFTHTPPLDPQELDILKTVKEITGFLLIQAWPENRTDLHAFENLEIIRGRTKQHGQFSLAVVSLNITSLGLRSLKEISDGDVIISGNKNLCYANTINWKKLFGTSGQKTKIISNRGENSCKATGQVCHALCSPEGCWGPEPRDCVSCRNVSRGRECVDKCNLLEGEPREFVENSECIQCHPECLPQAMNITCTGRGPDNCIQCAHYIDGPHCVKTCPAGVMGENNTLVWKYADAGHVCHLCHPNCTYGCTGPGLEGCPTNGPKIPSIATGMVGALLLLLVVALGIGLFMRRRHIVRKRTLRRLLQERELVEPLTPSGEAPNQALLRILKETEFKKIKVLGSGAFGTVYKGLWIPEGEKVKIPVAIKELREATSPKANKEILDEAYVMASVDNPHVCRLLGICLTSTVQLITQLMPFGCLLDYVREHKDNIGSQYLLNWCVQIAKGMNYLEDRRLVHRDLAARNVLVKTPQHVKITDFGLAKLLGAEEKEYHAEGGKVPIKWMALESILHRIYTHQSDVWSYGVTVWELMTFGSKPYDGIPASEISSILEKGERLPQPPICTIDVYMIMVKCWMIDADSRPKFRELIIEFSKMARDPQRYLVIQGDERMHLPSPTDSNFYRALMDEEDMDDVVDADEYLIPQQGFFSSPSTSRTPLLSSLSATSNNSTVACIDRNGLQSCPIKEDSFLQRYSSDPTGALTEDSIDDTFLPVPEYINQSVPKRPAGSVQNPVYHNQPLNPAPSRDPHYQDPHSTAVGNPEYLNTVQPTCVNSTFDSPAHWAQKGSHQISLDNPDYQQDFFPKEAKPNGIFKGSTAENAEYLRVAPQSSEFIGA
Fibroblast growth factor 10 (Homo sapiens), sequence (O15520 whole entry, looked up): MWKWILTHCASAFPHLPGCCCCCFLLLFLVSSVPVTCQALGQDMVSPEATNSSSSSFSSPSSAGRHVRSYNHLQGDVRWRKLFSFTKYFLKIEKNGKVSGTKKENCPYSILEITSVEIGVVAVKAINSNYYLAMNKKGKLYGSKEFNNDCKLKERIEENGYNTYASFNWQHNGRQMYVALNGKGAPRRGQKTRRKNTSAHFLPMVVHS

Consider `C[C@@]1([C@@H](NS(=O)(=O)c2cccc3cccnc23)c2ccc(-c3ccccc3)cc2)C[C@H]1C1CCCCC1`, for which the composite z-score was 0.15 in assay [1]; 0.778 in assay [2]; 1.19 in [3]; -0.0983 in assay [5]; -0.472 in assay [6]; 0.0823 in assay [7]. For the same compound, the composite z-score is 0.49 in assay [8], -0.473 in assay [9] and 0.638 in assay [10]. Further, in assay [4], the z-score is -1.19 (inactive).
In the case of `[N-]=[N+]=NCc1ccccc1C[C@@]1(C(N)=O)N=C(c2ccc(OCCCO)cc2)O[C@@H]1c1ccccc1N=[N+]=[N-]`, the composite z-score in [1] was 1.51; in [2], 0.747; in assay [3] it was 1.13; in [5], 0.839; in assay [6], 1.19; in [7], -0.547. The composite z-score in assay [8] is -0.239; in [9], -0.38; in assay [10], -0.217. For the same compound, the z-score in [4] is -0.397 (inactive).
For `C[C@]1(C(=O)NC2CC2)c2ccccc2C(=O)N(Cc2cc(F)cc(C(F)(F)F)c2)[C@H]1c1ccc(CO)cc1`, the composite z-score in [1] was 0.938; in assay [2], -0.554; in assay [3], 0.87; in assay [5] it was -0.698; in assay [6], -1.08; in [7] it was -1.16. Further, the composite z-score was -0.801 in assay [8], -1.46 in assay [9] and -0.672 in [10]. In [4], the z-score is -0.224 (inactive).
For `COC(=O)[C@@]1(Cc2ccc(F)cc2)[C@H]2c3cc(C(=O)N4CCCC4)n(CCSCCO)c3C[C@H]2CN1C(=O)c1ccccc1`, the composite z-score was 1.33 in assay [1]; 1.02 in assay [2]; 1.22 in assay [3]; 0.26 in assay [5]; -0.273 in assay [6]; -0.707 in [7]. The composite z-score is -0.803 in assay [8], -0.957 in assay [9] and 1.06 in assay [10]. Besides, the z-score in assay [4] is -2.25 (inactive).
As to `C=CC[C@@]1(C(=O)NCCCOC)N=C(c2ccc(OCCCO)cc2)O[C@@H]1c1ccccc1CN=[N+]=[N-]`, the composite z-score in assay [1] was 1.5; in [2] it was 0.739; in assay [3], 0.772; in [5], 1.38; in [6] it was 1.31; in assay [7] it was 0.0652. Also, the composite z-score in assay [8] is 1.2; in assay [9] it was -0.0117; in [10], 1.14. The z-score in assay [4] is -0.226 (inactive).
On to `C=CC[C@H](O)c1ccc(O)c2ccccc12`, for which the composite z-score in assay [1] is 0.623; in assay [2] it was -0.196; in assay [3] it was -0.0155; in [5] it was 1.1; in assay [6], 1.01; in assay [7] it was 1.04. Further, the composite z-score was determined as 1.42 in assay [8], 1.34 in [9] and 1.21 in assay [10]. Further, in [4], the z-score was -1.26 (inactive).
On to `COc1cc(Cc2cc3c(c(-c4ccccc4)n2)[Si](C(C)C)(C(C)C)OC3)cc(OC)c1OC`, for which the composite z-score is -0.201 in assay [1]; -0.113 in assay [2]; 0.105 in [3]; 0.607 in assay [5]; -0.0611 in assay [6]; 0.1 in assay [7]. In addition, the composite z-score amounted to 0.0088 in assay [8], 0.17 in [9] and 1.23 in assay [10]. The z-score in assay [4] was -0.877 (inactive).
Take `COc1ccc([Si](C)(C)[C@@H]2[C@@H](CC(=O)N(CCO)Cc3ccccc3)O[C@]3(C(=O)N(Cc4cccc(I)c4)c4ccccc43)[C@H]2C)cc1`: the composite z-score in assay [1] was 0.824; in [2] it was -0.0248; in assay [3], 0.337; in assay [5], 1.45; in assay [6] it was 0.766; in [7], 0.661. The composite z-score in assay [8] worked out at 1.42; in [9] it was 1.34; in assay [10], 0.963. Besides, the z-score in assay [4] is -0.847 (inactive).
Regarding `C=CC[C@]1(C(=O)NCC(O)CO)N=C(c2ccc(OCCCO)cc2)O[C@H]1c1ccccc1CN=[N+]=[N-]` (stereo not given in full), the composite z-score was -0.285 in [1]; 0.783 in assay [2]; 1.18 in assay [3]; 0.722 in [5]; 0.7 in assay [6]; -2.08 in assay [7]. Also, the composite z-score is -1.17 in [8], -0.471 in [9] and 0.274 in assay [10]. In addition, the z-score in assay [4] was 0.704 (inactive).
Consider `COc1ccc([Si](C)(C)[C@H]2[C@H](CC(=O)N3CCC[C@H]3CO)O[C@@]3(C(=O)N(C)c4ccccc43)[C@@H]2C)cc1`, for which the composite z-score is 0.364 in assay [1]; 0.214 in assay [2]; -0.159 in [3]; 0.105 in [5]; -0.102 in assay [6]; 0.335 in assay [7]. The composite z-score in [8] worked out at 0.705; in [9], 0.588; in assay [10], 1.48. Besides, the z-score in assay [4] is 0.361 (inactive).
As to `CCOC(=O)C1=C[C@@H](C(C)(C)C)N(S(=O)(=O)c2ccc(C)cc2)[C@H]1c1ccc(OC)cc1`, the composite z-score in [1] was 0.463; in [2], 0.305; in assay [3], -0.0462; in [5], 0.998; in assay [6], 1.29; in assay [7], 0.902. In addition, the composite z-score in assay [8] worked out at 1.27; in assay [9], 0.33; in [10] it was 0.318. Besides, the z-score in [4] was -1.5 (inactive).
`COC(=O)[C@@]1(Cc2ccc(F)cc2)[C@H]2c3cc(C(=O)N4CCCC4)n(Cc4ccc(C(F)(F)F)nc4)c3C[C@H]2CN1C(=O)c1ccccc1`: the composite z-score amounted to 0.513 in assay [1]; 0.16 in [2]; 1.33 in assay [3]; 0.472 in assay [5]; 1.3 in assay [6]; 0.643 in assay [7]. Also, the composite z-score in assay [8] is 1.19; in assay [9], -0.417; in [10] it was 0.843. Further, the z-score in assay [4] is -0.375 (inactive).
As for `C=C[C@H](OC)[C@@H](O)c1ccc(OC)c(O)c1`, the composite z-score in assay [1] was 0.352; in [2] it was -0.464; in assay [3], 0.37; in assay [5], -0.928; in assay [6], -1.3; in assay [7], -1.14. The composite z-score in assay [8] is -1.91; in assay [9] it was -1.29; in assay [10], -1.28. Besides, the z-score in assay [4] was 0.772 (inactive).
With `C=C(COC)C(=O)CC[C@@H](OC(=O)c1ccccc1-c1ccccc1C(=O)O)c1ccccc1OCCO`, the composite z-score is 0.664 in assay [1]; -0.0934 in assay [2]; 0.0182 in assay [3]; 1.65 in assay [5]; 0.293 in assay [6]; -0.0099 in [7]. In addition, the composite z-score in assay [8] worked out at 0.474; in [9], 0.902; in assay [10], 1.34. Also, the z-score in assay [4] was -0.14 (inactive).
For the compound `CCCC1(C(=O)OC)C=C2C(=C(C(C)C)C(=O)C2C)CN1` (stereo not given), the composite z-score was -0.129 in assay [1]; 0.759 in [2]; 0.813 in assay [3]; -0.474 in [5]; -1.63 in assay [6]; -0.648 in assay [7]. In addition, the composite z-score in assay [8] is -0.911; in [9], -0.724; in assay [10], 1.17. In [4], the z-score was 1.44 (inactive).
For the compound `COCCCNC(=O)[C@@]1(CCC(=O)OC(C)(C)C)N=C(c2ccc(OCCCO)cc2)O[C@H]1c1ccccc1`, the composite z-score was 1.06 in assay [1]; 0.96 in assay [2]; 1.02 in assay [3]; 0.638 in [5]; -0.505 in assay [6]; -0.266 in [7]. The figures for the composite z-score in assay [8], in assay [9] and in assay [10] were 0.297, -0.538 and 0.701, respectively. Further, in assay [4], the z-score is -0.187 (inactive).
